From the supplement of paper PMC12636033
± gives the standard deviation of the averaged measurements. In all, about 33,000 sequences were measured (“E-score (rank enrichment, -0.5 to 0.5)”: median about -0.0043, highest 2% from about 0.24 on). What follows is part of a selection rich in the highest values, with near analogues and random picks from the rest.

Tested on: 2Sp-muMax20 (muMax20 with two 2,6-bis(methyl)pyridine Cys staples)
Experiment: PBM 8-mer E-score (E-score (rank enrichment, -0.5 to 0.5)); higher = stronger preferential binding
Protocol: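 Protein binding microarray (universal PBM chip covering all 10-mers in fixed probe flanks) with chemically synthesized human Max(13-93) bHLH-LZ analogs (not full-length Max) bearing noncanonical residues (hArg, Tha, Aib, Nle at 65) and aromatic Cys staples. Read-out per 8-mer (and its reverse complement): E-score (rank-based enrichment, -0.5 to 0.5) and Z-score of median probe intensity.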

Sequence	PBM 8-mer E-score
AGGGGTTA	0.124 ± 0.052
GCATGCAC	0.216 ± 0.023
CATGTTTC	0.0659 ± 0.0045
AGTATCAG	0.0699 ± 0.071
ATTGTAGG	0.163 ± 0.04
ATAATATG	0.185 ± 0.062
CTCACGTC	-0.00269 ± 0.06
AATATAAA	0.245 ± 0.03
AAACAATT	0.252 ± 0.046
TATTTAAA	0.155 ± 0.05
ATTCGAGA	0.239 ± 0.052
CTCTTAGA	-0.116 ± 0.051
GTATCATA	0.255 ± 0.024
CTACAAAA	0.0122 ± 0.043
AATGTGGT	0.0284 ± 0.063
CGCGTGAG	0.219 ± 0.012
TATCCATA	0.15 ± 0.012
AGACATAT	0.249 ± 0.0045
ACGCGCGT	0.397 ± 0.0075
AATTTGGA	0.0583 ± 0.086
AACATAAA	0.164 ± 0.097
AGTTAACA	0.145 ± 0.13

Sequence	PBM 8-mer E-score
ATTGATTA	0.124 ± 0.078
GGTGATTA	0.0438 ± 0.06
ACGTGCTC	0.259 ± 0.027
AATTATGC	0.202 ± 0.025
ACAGATGT	0.0497 ± 0.021
ATCATGCG	0.136 ± 0.013
AAATGTAT	0.0866 ± 0.053
GGGTGAAC	-0.0445 ± 0.0025
AATTGGGC	0.183 ± 0.034
ATAGTATA	0.11 ± 0.035
CATATTTA	0.228 ± 0.01
ACCCCTAA	0.163 ± 0.11
TGTCTGAA	0.0107 ± 0.0037
GAGCCGAA	-0.123 ± 0.12
GGTTCTAA	-0.026 ± 0.026
CCCACCCG	0.29 ± 0.03
ATTTTATG	0.0502 ± 0.14
AAACGAGG	0.0592 ± 0.027
GCATTATA	0.186 ± 0.059
GTACACTA	-0.172 ± 0.087
AACGCGTG	0.13 ± 0.022
AATACAAC	0.221 ± 0.053

Sequence	PBM 8-mer E-score
ATTACTTG	0.18 ± 0.017
AATGGGGA	0.112 ± 0.047
GGCCTTAA	0.0324 ± 0.052
CACCGATA	-0.0537 ± 0.018
CACCCTCG	0.07079 ± 0.00033
AATGGATG	-0.124 ± 0.015
AGGAGTTA	0.109 ± 0.0086
CATATTAC	0.0498 ± 0.065
CAATGTAC	0.00633 ± 0.095
CCGCGCGA	-0.0339 ± 0.029
AGTATAAC	0.0726 ± 0.034
CGAAGGAA	-0.209 ± 0.023
CCCGCCCC	0.281 ± 0.022
ACATGTGC	0.283 ± 0.052
TAGAATGA	0.207 ± 0.064
TAATATTA	0.343 ± 0.044
ATACCAGA	0.118 ± 0.019
GGCCCCAA	0.00781 ± 0.067
AAACCCCC	-0.303 ± 0.11
GCCCACAC	0.076 ± 0.018
CATATAAC	0.228 ± 0.076
GTGGTCGA	0.0711 ± 0.071

Sequence	PBM 8-mer E-score
ACTTCCGG	-0.229 ± 0.1
AGCGATGC	-0.00497 ± 0.044
AGAGGGAG	0.112 ± 0.027
AATCACGC	0.193 ± 0.015
GCGCCCCA	0.135 ± 0.0094
AGCTTTTA	0.0891 ± 0.031
CACCTGAC	0.0247 ± 0.0091
GAAAGTCA	-0.0504 ± 0.065
CCACTGAA	-0.0273 ± 0.065
CTAATTAA	0.0684 ± 0.14
ATAAGGAT	0.258 ± 0.011
TGATGCCA	0.033 ± 0.029
TATCCCCA	0.239 ± 0.014
GAACGTGA	-0.0484 ± 0.032
CGCCGATC	-0.128 ± 0.13
TCACGTGA	0.438 ± 0.0011
TAGTTATA	0.255 ± 0.0097
AAACATGG	0.153 ± 0.0082
CAGAGATC	-0.137 ± 0.014
ATACATAC	0.0484 ± 0.023
